The values below come from PubChem BioAssay (EPA / NIEHS).

Activity calls are given as the source filed them. Rule for the calls: active = hit-call score of the fitted dose curve at least 0.9, where 1 is the maximum; inactive = score below 0.9.

This assay is described as follows: CCTE_Simmons_MITO_inhib_resp_rate: CCTE's HepG2 Seahorse XF Respirometric Screening Assay at Inhibited Respiratory State [full ETC block], Simmons Lab (AID 2284006). The note with it: actives raise or lower the signal. The method, then:
CCTE_Simmons_MITO is cell-based, respirometric assay using HepG2 cells and a Seahorse XF Analyzer to measure oxygen consumption rates over four temporal phases spanning a total of 72 minutes: pre-injection (pre-treatment), basal (following test compound injection), maximal (following FCCP uncoupler injection), and inhibited (following rotenone/antimycin A injection)CCTE_Simmons_MITO_inhib_resp_rate is one of 4 assay components calculated from the CCTE_Simmons_MITO assay. It is designed to make measurements of inhibited respiration using a form of respirometric reporter, as detected with […] signals by Seahorse XF96 technology. Data from the assay component CCTE_Simmons_MITO_inhib_resp_rate was analyzed at the endpoint, CCTE_Simmons_MITO_inhib_resp_rate_OCR, with bidirectional fitting relative to DMSO as the negative control and baseline of activity. Using a type of respirometric reporter, measures of inhibited respiration for gain or loss-of-signal activity can be used to understand cellular oxygen consumption as it relates to cellular respiration. To generalize the intended target to other relatable targets, this assay endpoint is annotated to the mitochondria intended target family, where the subfamily is respiration.
Test chemicals were administered as a titrated series of 7 concentrations from 125 nM up to 100 uM [final] prior to kinetic endpoint detection at 6 minute intervals [3 min mix followed by 3 minutes measure] for 72 minutes. Three biological replicates of technical singles were run for every chemical concentration tested. Dimethylsulfoxide [DMSO] was used as the vehicle control. The electron transport chain inhibitor fenpyroximate was used as the positive control for decreased basal respiration and was administered as a titrated series of 6 concentrations from 250 nM up to 2.75 uM [final] with technical triplicates for the top concentration only. The uncoupler 2,4-dintirophenol was used as the positive control for increased basal respiration and was administered as a titrated series of 6 concentrations from 938 nM up to 40 uM [final] with technical triplicates for the top concentration only. A Seahorse XF Analzyer is required to measure the response.
On to `COc1ccc(S(=O)(=O)N2C(=O)[C@@](c3ccccc3OC)(N3C[C@H](O)C[C@H]3C(=O)N(C)C)c3cc(Cl)ccc32)c(OC)c1`, for which the call was inactive.

Turning to `COc1ccc2c(c1)c(CC(=O)O)c(C)n2C(=O)c1ccc(Cl)cc1`, the molecule was classed as inactive.

As usually defined, the AC50 is the concentration at which the activity in the assay is half-maximal. For `Cc1c(C(=O)O)c(O)cc2c1C(=O)c1c(O)c([C@@H]3O[C@H](CO)[C@@H](O)[C@H](O)[C@H]3O)c(O)c(O)c1C2=O`, the half-maximal activity concentration (AC50) is 3.25 µM (active).

As for `CC(C)(C)c1cc(O)c(C(C)(C)C)cc1O`, the outcome was inactive.

As to `CCCCC(CC)COC(=O)CC(C(=O)OCC(CC)CCCC)S(=O)(=O)O` (stereo not given), the result was inactive.

For `COc1cc(S(=O)(=O)O)c(C)cc1N=Nc1c(O)ccc2cc(S(=O)(=O)O)ccc12`, the AC50 is 23.8 µM (active).

Consider `Cc1oc(-c2ccccc2)nc1CCOc1cccc2c1ccn2CCC(=O)O`, for which the call was inactive.

Regarding `C=CCOC(=O)c1ccccc1C(=O)OCC=C`, the molecule was called inactive.

`Cc1cccc(Nc2cc(Cl)nc(SCC(=O)O)n2)c1C`: the result was inactive.

Consider `CN[C@H]1CC[C@@H](c2ccc(Cl)c(Cl)c2)c2ccc(S(N)(=O)=O)cc21`, for which the molecule was classed as inactive.
